Reference: ChEMBL document CHEMBL1157539, “Thousands of chemical starting points for antimalarial lead identification” (Nature, 2010)
Values joined by “and” are separate entries in the source; they are usually repeats but may differ in a detail not shown here. Equal values may be shown once.

Columns and labels:
Assay type in all cases: functional
Plasmodium falciparum [1] = assay: GSK_TCMDC: Inhibition of Plasmodium falciparum 3D7 in whole red blood cells, using parasite LDH activity as an index of growth. Test compounds present at 2uM
Plasmodium falciparum [2] = assay: GSK_TCMDC: Inhibition of Plasmodium falciparum Dd2 in whole red blood cells, using parasite LDH activity as an index of growth. Test compounds present at 2uM
HepG2 = assay: GSK_TCMDC: Percent inhibition of human HepG2 cell line. Test compounds present at 10uM.

SMILES | Inhibition (Plasmodium falciparum [1]) | Inhibition (Plasmodium falciparum [2]) | Inhibition (HepG2)
CCCCc1ccc2[nH]cc(C3=CCN(C)CC3)c2c1Br | 94% | 94% | 37%
O=C(/C=C/c1ccc(Cl)cc1Cl)NC1CCC(CN2CCC(c3c[nH]c4ccccc34)CC2)CC1 (centres undefined) | 100% | 79% | 37%
COc1ccc(C(=O)C2CC2CN2CC=C(c3c[nH]c4ccc(OC)nc34)CC2)cc1 (centres undefined) | 98% | 91% | 8%
CC(Cc1ccc(Sc2ccccc2)cc1)NCC(O)c1cccc(C(F)(F)F)c1 (centres undefined) | 99% | 53% | 0%
CN(C)CCc1c[nH]c2ccc(C(=O)Nc3ccc(-c4ccncc4)cc3)cc12.O=C(O)CCC(=O)O | 99% | 46% | 23%
CCCCCNC(=N)N/N=C/c1c[nH]c2ccc(OC)cc12.Cl | 86% | 2% | 16%
CN1C2CCC1c1cc(NC(=O)c3cc(-c4ccc(Cl)cc4)cs3)ccc12.O=C(O)C(F)(F)F (centres undefined) | 90% | 35% | 62%
Oc1ccccc1CNCC(O)c1cccc(C(F)(F)F)c1 (centres undefined) | 100% | 97% | 1%
Cc1cccc2[nH]cc(C3CCN(CC4CCC(NC(=O)/C=C/c5ccc(Cl)c(Cl)c5)CC4)CC3)c12.Cl (centres undefined) | 100% | 97% | 88%
COCC(=O)N(Cc1ccccc1-c1cccc(CNCCc2ccccc2)c1)C1CCN(Cc2ccccc2)CC1.O=C(O)C(F)(F)F | 93% | 36% | 21%
O=C(NC1CCC(CN2CCC(c3c[nH]c4ccccc34)CC2)CC1)c1cc(-c2ccc(F)cc2F)ccc1O (centres undefined) | 100% | 100% | 30%
CNCCCN(C)C(=O)Oc1c(Br)c(C)nc(C)c1-c1ccc(Oc2ccc(OC(F)(F)F)cc2)cc1.Cl | 96% | 96% | 17%
O=C(/C=C/c1ccc(C(F)(F)F)cc1)NC1CCC(CN2CCC(c3c[nH]c4ccccc34)CC2)CC1 (centres undefined) | 100% and 98% | 100% and 97% | 73% and 42%
CCC1(C)CC(CCNCc2ccccc2O)(c2ccc(C)cc2)CCO1 (centres undefined) | 97% | 66% | 9%
O=C1COc2ccccc2N1CCN1CCC(NCc2ccc(-c3cccs3)cc2)CC1 | 87% | 18% | 37%
COc1ccc(CCNCc2ccc3nc(N)c(C)cc3c2)cc1.Cl | 100% | 15% | 0%
CCCN(CC(=O)NCCc1ccccc1)c1ccc(C#N)c2ccccc12.O=C(O)C(F)(F)F | 92% | 39% | 8%
COc1ccc(CN(C2CC2)C(C)C(=O)c2[nH]c(C)c(C(C)=O)c2C)cc1 (centres undefined) | 98% | 64% | 40%
CC[C@H]1CN2CC[C@H]1C[C@@H]2[C@@H](O)c1cc(Cl)nc2ccc(OC)cc12 | 98% | 82% | 0%
CC[C@H]1CN2CC[C@H]1C[C@H]2[C@H](O)c1cc(-c2cccc(F)c2)nc2ccc(OC)cc12.Cl | 99% | 97% | 34%
COc1cc(NCCCNC(=O)c2cn(Cc3ccccc3)c3ccccc23)nc2ccccc12 | 100% | 66% | 13%
CC[C@H]1CN2CC[C@@H]1C[C@H]2[C@H](O)c1cc(-c2c(C)noc2C)nc2ccc(OC)cc12.Cl | 100% | 98% | 4%
CCCCCCC(C)(C)c1cc(O)c2c3c(c(=O)oc2c1)CCN(Cc1ccccc1)C3.Cl | 100% | 99% | 3%
CCCCCCCc1cc(O)c2c3c(c(=O)oc2c1)CN(C)CC3 | 97% | 100% | 0%
Cc1nc2ccccc2n1C1CC2CCC(C1)N2Cc1nccn1-c1ccccc1.O=C(O)C(F)(F)F (centres undefined) | 94% | 96% | 0%
COc1cc(C=CC(=O)NC2CCC(CN3CCC(c4c[nH]c5ccccc45)CC3)CC2)cc(OC)c1 (centres undefined) | 100% | 90% | 38%
Cc1ccc(C[C@@H](C)NC[C@H](O)c2cccc(C(F)(F)F)c2)cc1.O=C(O)/C=C/C(=O)O | 100% | 79% | 10%
Br.CCCCCCCSc1ccc(CC(C)NCC(O)c2cccc(Cl)c2)cc1 (centres undefined) | 100% | 99% | 94%
